Bioassay records (PubChem)
esBAF inh – inhibitors of esBAF chromatin remodeling in mouse ES cells; reporter increase, % at 12.5 µM; 350,000 compounds, 2% hits; Bmi1-luciferase knock-in reporter, 24 h; 100% = twice the neutral-well signal; in the data active = activation above about 40%; inconclusive = no clear call, values can overlap the other calls;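 note: 0% = median of the plate's neutral control wells and 100% = double that signal; a rise in the Bmi1 reporter signal indicates esBAF inhibition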
AHR activator – human AHR activation. P35869. AHR-responsive luciferase reporter cells, luminescence. activation, % at 5 µM. 320,000 compounds, 2.5% hits; in the data active = activation above about 47%;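 note: 0% = vehicle wells and 100% = reference agonist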
Target sequence (P35869 whole entry, looked up): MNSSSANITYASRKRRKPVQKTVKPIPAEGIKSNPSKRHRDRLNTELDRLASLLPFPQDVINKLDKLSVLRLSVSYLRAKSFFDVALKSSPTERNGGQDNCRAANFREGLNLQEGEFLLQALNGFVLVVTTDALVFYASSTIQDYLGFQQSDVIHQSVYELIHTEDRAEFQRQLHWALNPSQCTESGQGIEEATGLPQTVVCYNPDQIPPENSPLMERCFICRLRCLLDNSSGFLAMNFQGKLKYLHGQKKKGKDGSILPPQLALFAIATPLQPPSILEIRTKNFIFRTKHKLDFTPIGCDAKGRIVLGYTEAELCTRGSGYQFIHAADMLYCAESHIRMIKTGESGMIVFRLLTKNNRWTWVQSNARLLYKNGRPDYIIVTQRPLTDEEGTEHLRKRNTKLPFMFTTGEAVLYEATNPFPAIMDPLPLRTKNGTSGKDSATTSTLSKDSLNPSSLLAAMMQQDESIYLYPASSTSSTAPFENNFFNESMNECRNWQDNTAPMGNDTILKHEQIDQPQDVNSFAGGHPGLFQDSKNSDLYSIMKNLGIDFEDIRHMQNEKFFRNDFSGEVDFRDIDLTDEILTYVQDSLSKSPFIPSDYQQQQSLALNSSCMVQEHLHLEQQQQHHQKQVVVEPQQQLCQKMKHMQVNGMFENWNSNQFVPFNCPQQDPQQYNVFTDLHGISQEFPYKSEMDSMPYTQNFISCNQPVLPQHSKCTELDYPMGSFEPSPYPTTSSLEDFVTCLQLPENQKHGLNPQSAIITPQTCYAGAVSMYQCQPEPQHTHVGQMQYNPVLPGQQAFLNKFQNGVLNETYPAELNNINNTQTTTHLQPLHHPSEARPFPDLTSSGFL
Wnt act – activates Wnt/beta-catenin signaling in a reporter cell assay. AID 743398. 300,000 compounds, 1.2% hits. activator, plate reader. activation, % at 9.35 µM; in the data active = activation above about 30%, passing the limit was not always enough; inconclusive = no clear call, values can overlap the other calls;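 note: 0% = neutral control wells and 100% = positive control wells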
MITF TRPM1 HTS – activators of MITF-driven TRPM1 promoter activity in SK-MEL-5 cells; SK-MEL-5 TRPM1-promoter luciferase, 24 h; % of positive control, neutral wells = 0; activation, % at 12.5 µM; 300,000 compounds, 0.75% hits;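 active = mean activation of at least 80% with every replicate also reaching 80%; inconclusive = mean reaches 80% but some replicate falls short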;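 note: 0% = neutral control wells and 100% = parthenolide positive control wells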
FXN GAA850 act – increases GAA850 frataxin promoter reporter activity. HEK293 lucGAA850 FXN promoter luciferase reporter, 24 h; percent of 10 µM SAHA response. activation, % at 6 µM. 360,000 compounds, 0.56% hits;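 active = activation above the average of all compounds screened plus 3 SD, cutoff fixed separately per campaign, cut at about 7.5% in these data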;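 note: 0% = DMSO wells and 100% = 10 µM SAHA wells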
Ring1 derepress – de-represses Ring1 in mouse ESCs, confirming esBAF inhibition | shares compounds with esBAF inh | mouse ESC E14, Ring1 mRNA RT-qPCR fold change | fold change at 33 µM | 550 tested, under 10 active | AID 743176;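 active = Ring1 gene expression raised more than 2-fold over untreated cells in both replicates at either tested dose; inconclusive = only one replicate above 2-fold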;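 note: Ring1 transcript normalised to actin housekeeping signal by TaqMan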
esBAF Fgf4 qPCR – represses Fgf4 in mouse ESCs, confirming esBAF inhibition | shares compounds with esBAF inh | mouse ESC E14, Fgf4 mRNA qPCR fold change; hits give low values | Fgf4 expression fold change at 33 µM | 550 compounds, 4% hits | AID 743177;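 active = Fgf4 expression under 0.8 fold of control in both repeat measurements at one or both tested doses; inconclusive = under 0.8 fold in just a single repeat measurement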;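 note: Fgf4 transcript normalised to actin in duplex TaqMan qPCR; cells exposed to compound for 24 h before lysis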
Bmi1 derepress – esBAF inhibition confirmed by Bmi1 de-repression. shares compounds with esBAF inh. mouse ESE14 ES cells, Bmi1 mRNA qPCR fold; hits give high values. fold change at 33 µM. 550 tested, under 10 active;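 active = Bmi1 expression fold change above 6 at either tested concentration, seen in replicate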;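 note: higher fold means more Bmi1 de-repression and stronger esBAF inhibition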
A549 cytotox – A549 cell cytotoxicity; shares compounds with esBAF inh; plate reader; cell viability change % (negative = cytotoxic), % at 25 µM, hits read low; 550 tested, under 10 active; AID 743188; call rule not given here
HepG2 cytotox SP – HepG2 cell cytotoxicity at single point | activity change, negative = inhibition, % at 25 µM | 550 compounds, 4% hits | shares compounds with esBAF inh | plate reader; hits give low values; in the data active = activity change below about -50%
HEK293 tox SP – cytotoxicity in HEK293 cells; shares compounds with esBAF inh; plate reader; activity change, negative = inhibition, % at 25 µM, hits read low; 550 compounds, 3% hits; AID 743190; in the data active = activity change below about -38%, passing the limit was not always enough
Active calls of the source: *; ? = inconclusive; · = no result given. Compounds with a hit are over-represented: about 4.2% of the library has one in this group of screens.

SMILES | esBAF inh | AHR activator | Wnt act | MITF TRPM1 HTS | FXN GAA850 act | Ring1 derepress | esBAF Fgf4 qPCR | Bmi1 derepress | A549 cytotox | HepG2 cytotox SP | HEK293 tox SP
CC(=O)Nc1cc2c3c(cccc3c1)-c1ccccc1-2 | 70* | · | 6 | 34 | 4 | 1.3 | ? | 1.5 | -5 | 27 | -7
Nc1ccc(C#Cc2ccc3c(=O)c4ccccc4oc3c2)cc1 | 79* | 27 | 25 | 111* | 2 | 0.85 | 0.56* | 3.5 | -14 | -1 | -11
COc1ccc(S(=O)(=O)N(C)C[C@@H]2Oc3c(NC(=O)Nc4c(C)noc4C)cccc3C(=O)N([C@H](C)CO)C[C@@H]2C)cc1 | 5 | · | · | · | · | · | · | · | · | · | ·
C[C@H](CO)N1C[C@H](C)[C@@H](CN(C)C(=O)Nc2cccc3ccccc23)Oc2ccc(NS(C)(=O)=O)cc2C1=O | 4 | · | · | · | · | · | · | · | · | · | ·
CC(C)NC(=O)Nc1ccc2c(c1)CC(=O)N([C@@H](C)CO)C[C@H](C)[C@@H](CN(C)CC1CC1)O2 | 2 | · | · | · | · | · | · | · | · | · | ·
CC(C)c1ccc(CNNC(=O)c2ccccc2)cc1 | 70* | -1 | 26 | 70 | 4 | 0.92 | 0.89 | 2.6 | -6 | 6 | -5
Oc1c(C=NCc2ccncc2)sc2ccccc12 | · | 28 | 10 | · | · | · | · | · | · | · | ·
Cn1c(C(=O)N/N=C/c2ccccc2)cc2ccccc21 | 64* | 17 | -4 | · | 3 | 1.3 | 0.86 | 1.6 | 1 | -28 | 1
O=C(C[C@H]1CC[C@@H](NC(=O)Nc2ccc(C(F)(F)F)cc2)[C@@H](CO)O1)NCc1cc(F)cc(F)c1 | 4 | · | · | · | · | · | · | · | · | · | ·
Cc1nc(Nc2ccccc2)sc1C(=O)c1ccc(F)cc1 | 66* | 7 | 10 | 53 | 5 | 1.1 | 0.88 | 1.5 | 7 | -12 | 0
C[C@@H]1CN([C@H](C)CO)C(=O)c2cccc(NS(=O)(=O)c3ccc(F)cc3)c2O[C@H]1CN(C)S(=O)(=O)c1ccc(F)cc1 | -1 | · | · | · | · | · | · | · | · | · | ·
N=C1/C(=C/c2cccn2-c2ccc([N+](=O)[O-])cc2)C(=O)N=C2SC=CN12 | · | 3 | 1 | 6 | 0 | · | · | · | · | · | ·
Cc1cccc(NC(=O)c2ccccn2)c1C | 63* | -1 | 36* | 73 | 2 | 0.79 | 1 | 1.2 | -14 | -6 | -17
CCCNC(=O)[C@@H]1[C@@H](CO)[C@@H]2Cn3c(ccc(C4=CCCC4)c3=O)[C@@H]2N1C(=O)CC1CC1 | 1 | · | · | · | · | · | · | · | · | · | ·
CN(C(=O)c1ccc2c(Cl)c3c(nc2c1)CCC3)c1ccccc1 | 88* | 0 | 25 | · | 4 | 1.4 | 0.98 | 1.8 | 3 | -23 | 1
C[C@H](O)C#Cc1cnc2c(c1)C(=O)N([C@@H](C)CO)C[C@H](C)[C@H](CN(C)CC1CCOCC1)O2 | -14 | · | · | · | · | · | · | · | · | · | ·
C[C@@H]1CN([C@H](C)CO)C(=O)c2cc(NS(C)(=O)=O)ccc2O[C@@H](C)CCCCO[C@@H]1CN(C)S(=O)(=O)c1cccs1 | -4 | · | · | · | · | · | · | · | · | · | ·
CC(C)(C)C(=O)Nc1sc(-c2ccccc2)cc1C(=O)O | · | 21 | 26 | 25 | -3 | · | · | · | · | · | ·
C[C@@H](O)C#Cc1ccc2c(c1)O[C@H](CN(C)C(=O)C1CCC1)[C@@H](C)CN([C@@H](C)CO)S2(=O)=O | 4 | · | · | · | · | · | · | · | · | · | ·
Cc1ccc(S(=O)(=O)/C(C#N)=C/c2c[nH]c3ccccc23)cc1 | · | 25 | · | -16 | 0 | · | · | · | · | · | ·
c1ccc(-c2cc3ccccc3[nH]2)cc1 | 54* | 50* | 28 | 96* | 1 | 0.96 | 1.1 | 1.2 | -3 | -24 | -17
Cc1cccc(NC(=O)C2C3CCCCC32)c1 (stereo unspecified) | 67* | · | 7 | 45 | 5 | 0.95 | 0.87 | 1.6 | -13 | -4 | -6
CCOc1cnc(-c2ccc(Cl)cc2)o1 | · | -2 | · | 63 | 5 | · | · | · | · | · | ·
CCc1sc(C(=O)Nc2ccc3nc(C)sc3c2)cc1C | 80* | -1 | 13 | 90* | 4 | 1.1 | 0.61* | 1.5 | -5 | 15 | -5
COc1cc(OC)cc(C(=O)Nc2ncn[nH]2)c1 | -2 | 11 | -1 | 11 | 0 | · | · | · | · | · | ·
SMILES | esBAF inh | AHR activator | Wnt act | MITF TRPM1 HTS | FXN GAA850 act | Ring1 derepress | esBAF Fgf4 qPCR | Bmi1 derepress | A549 cytotox | HepG2 cytotox SP | HEK293 tox SP
COc1ccc(S(=O)(=O)N(C)C[C@H]2Oc3ccc(NC(=O)Nc4ccc5c(c4)OCO5)cc3CC(=O)N([C@H](C)CO)C[C@@H]2C)cc1 | -5 | · | · | · | · | · | · | · | · | · | ·
COc1ccc(-c2cn3c(C)c(C(=O)NC(C)(C)C)sc3n2)cc1 | 72* | 55* | 27 | · | 5 | 0.82 | 0.9 | 1.9 | 3 | -12 | -8
CC(C)NC(=O)Nc1ccc2c(c1)C(=O)N([C@H](C)CO)C[C@H](C)[C@H](CN(C)S(=O)(=O)c1cn(C)cn1)O2 | 2 | · | · | · | · | · | · | · | · | · | ·
O=C(Nc1nnc(-c2ccc(F)cc2)s1)Nc1ccccc1F | · | -1 | 7 | · | -1 | · | · | · | · | · | ·
Cc1ccc(-c2cnc3c(c2)C(=O)N([C@H](C)CO)C[C@H](C)[C@H](CN(C)C(=O)c2cccc(F)c2)O3)cc1 | 0 | · | · | · | · | · | · | · | · | · | ·
COc1ccc(CNC(=O)Nc2cccc(C)c2)cc1 | 67* | 15 | 35* | 75 | 5 | 1.2 | 1.1 | 1.4 | 0 | 2 | 3
Cc1ccc(S(=O)(=O)NCc2ccccc2)cc1C(=O)NC1CCC(C)CC1 (stereo unspecified) | 74* | 6 | 21 | 79 | 1 | 1.1 | 0.9 | 1.5 | -12 | -1 | -10
COc1ccc(/C=C/C(=O)Oc2cccc(/C=N/NC(=O)Cc3ccc(Br)cc3)c2)cc1 | 63* | 7 | -23 | 38 | 2 | 1.2 | ? | 1.6 | -3 | 2 | 5
CC(=O)Oc1ccc(-c2csc(Nc3ccc(Cl)cn3)n2)cc1 | 59* | 0 | 8 | · | 1 | 1.4 | 0.9 | 1.7 | -9 | -12 | -1
Cc1ccccc1NC(=O)c1ccc2c(c1)N(C)CCS2 | 80* | 15 | 23 | · | 1 | 1.1 | 0.99 | 1.5 | -10 | -5 | -7
Cc1ccc(S(=O)(=O)Nc2ccc3c(c2)CC(=O)N([C@@H](C)CO)C[C@H](C)[C@@H](CN(C)Cc2ccc4c(c2)OCO4)O3)cc1 | 7 | · | · | · | · | · | · | · | · | · | ·
CCCc1nc2c3ccccc3ccn2c1Cc1ccc(C)cc1 | 101* | · | 5 | · | · | 1.3 | 0.96 | 1.9 | -5 | -56* | -13
